From PubChem BioAssay
Activity calls are given as the source filed them. Unless noted, the rule behind the calls is not given here.

What was measured:
[1] = anti-His antibody binders, primary screen, artefact control for SMM control protein annotation, biochemical, small-molecule microarray, 635 nm fluorescence (AID 1128); details: anti-His Alexa647 antibody binding, higher = more signal;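 note: score merges feature fluorescence with signal-to-noise for each printed compound spot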
[2] = tested on: Human papillomavirus type 1a E7 protein (residues 1-88); assay: HPV1a E7 small-molecule binders, primary screen, biochemical, small-molecule microarray, residues 1-88, 635 nm (AID 1129); details: small-molecule microarray binding, fluorescence 635 nm; higher = more signal
[3] = molecular target: Focal adhesion kinase 1 (Homo sapiens) (UniProt Q05397); assay: small-molecule microarray binders of FAK, primary screen, biochemical, 635/667 nm fluorescence, BSA, DTT (AID 1130); details: PTK2 binding, 635 nm fluorescence, higher = more signal;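 note: composite of spot emission at 667 nm and signal to noise over triplicate slides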
[4] = tested on: Fibrinogen (Alexa647-labelled); assay: fibrinogen binders on compound microarrays, profiling panel, artefact control for SMM control-protein annotation, biochemical, small-molecule microarray, 635/667 nm fluorescence (AID 1131); details: fibrinogen-A647 binding fluorescence, higher = more signal;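 note: z-score merges 667 nm fluorescence with per-spot signal-to-noise over triplicate slides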
[5] = molecular target: Follistatin (Homo sapiens) (UniProt P19883); assay: follistatin binders on small-molecule microarrays, primary screen, biochemical, small-molecule microarray, 635/667 nm fluorescence (AID 1132); details: FST binding, 635 nm fluorescence, higher = more signal
[6] = molecular target: Fibroblast growth factor 2 (Homo sapiens) (UniProt P09038); assay: FGF2 binders on small-molecule microarrays, primary screen, biochemical, small-molecule microarray, 635/667 nm fluorescence (AID 1133); details: small-molecule microarray binding, FGF2, fluorescence 635/667; higher = more signal
[7] = mitochondrial membrane potential change in A549 cells, profiling panel, cell-based, JC-1 fluorescence, basal, 24 h, 100 nL (AID 1138); details: higher = more signal;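 note: A549 lung adenocarcinoma cells under basal conditions with no added stimulus; test concentration not given here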
Lefty1 = Lefty1 binders on small-molecule microarrays, primary screen, biochemical, small-molecule microarray, 635/667 nm fluorescence (AID 1139); details: small-molecule microarray binding, fluorescence 635/667; higher = more signal
[8] = tested on: wheat germ agglutinin (Triticum aestivum), Alexa647-labelled; assay: wheat germ agglutinin binders on compound microarrays, profiling panel, artefact control for SMM control-protein annotation, biochemical, small-molecule microarray, 635/667 nm fluorescence (AID 1140); details: WGA-A647 binding, 635 nm fluorescence, higher = more signal;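 note: score merges 667 nm feature emission with signal to noise over triplicate slides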
[9] = molecular target: Luciferin 4-monooxygenase (Photinus pyralis) (UniProt P08659); assay: firefly luciferase enzyme inhibitors, primary screen, biochemical, luminescence, purified enzyme, 2006 set (AID 1141); details: SteadyGlo luminescence, 30 min, higher = more signal, called active from +8 up or from −8 down;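 note: cell-free assay with purified firefly luciferase at 100 ng per well in PBS; test concentration not given here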
[10] = tested on: Wnt5a (protein binding on small-molecule microarray); assay: Wnt5a binders on small-molecule microarray, primary screen, biophysical, 635/667 nm fluorescence (AID 1142); details: 635 nm fluorescence, higher = more signal;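 note: fluorescence read at 667 nm with signal to noise per printed feature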
[11] = cell viability in Huh7 cells, primary screen, cytotoxicity control for HCV replication inhibitor project, CellTiter-Glo luminescence, basal, 48 h (AID 1143); details: Huh7 HCV replicon, higher = more signal, called active from +8 up or from −8 down;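 note: Huh7 hepatoma cells carrying a hepatitis C replication reporter with no stimulus; test concentration not given here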
[12] = P. aeruginosa biofilm formation inhibitors, primary screen, PAO1 strain, BacTiter-Glo luminescence, LB-PBS (AID 1144); details: 12 h, higher = more signal
[13] = CREB reporter modulators without forskolin, primary screen, cell-based, PC12, CRE-LacZ reporter, unstimulated (AID 1145); details: no forskolin, luminescence, 4.5 h, higher = more signal, called active from +8 up or from −8 down
[14] = CREB reporter modulators under forskolin, primary screen, cell-based, PC12, CRE-LacZ reporter, forskolin-stimulated (AID 1146); details: luminescence, 4.5 h, higher = more signal, called active from +8 up or from −8 down;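 note: PC12 cells with 6xCRE LacZ reporter stimulated by forskolin 10 µM; beta-galactosidase reporter signal reflecting CREB driven transcription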
[15] = molecular target: Streptavidin (Streptomyces avidinii) (UniProt P22629); assay: streptavidin binders on small-molecule microarray, primary screen, artefact control for SMM compound annotation, biophysical, 635/667 nm fluorescence (AID 1147); details: streptavidin binding, higher = more signal;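 note: signal reflects streptavidin binding to arrayed compounds as a control protein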
[16] = small-molecule binders of probe aInhba, primary screen, biochemical, small-molecule microarray, 635/667 nm fluorescence (AID 1148); details: higher = more signal;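 note: score merges 667nm spot fluorescence with signal-to-noise for antibody binding to printed compounds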
Torsin-1A (Homo sapiens) [17] = molecular target: Torsin-1A (Homo sapiens) (UniProt O14656); assay: torsin A binders from cell lysate, primary screen, small-molecule microarray, wild-type, 635/667 nm (AID 1149); details: COS7 hTOR1A-WT lysate, 635 nm fluorescence, higher = more signal
Torsin-1A (Homo sapiens) [18] = molecular target: Torsin-1A (Homo sapiens) (UniProt O14656); assay: small-molecule binders of mutant TOR1A in lysate, primary screen, cell lysate, small-molecule microarray, COS7 lysate, 635/667 nm fluorescence (AID 1150); details: COS7 hTOR1A mutant lysate, 635 nm fluorescence, higher = more signal;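 note: score pools 667 nm emission and signal to noise measuring lysate protein binding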
[19] = tested on: Sonic hedgehog protein (Shh); assay: small-molecule binders of Shh protein, primary screen, biochemical, small-molecule microarray, 635/667 nm fluorescence (AID 1151); details: small-molecule microarray binding, 635 nm fluorescence; higher = more signal;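 note: Shh protein binding to compounds spotted on small-molecule microarray slides; score combines spot fluorescence intensity with signal-to-noise across triplicate slides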

Torsin-1A (Homo sapiens), sequence (O14656 whole entry, looked up): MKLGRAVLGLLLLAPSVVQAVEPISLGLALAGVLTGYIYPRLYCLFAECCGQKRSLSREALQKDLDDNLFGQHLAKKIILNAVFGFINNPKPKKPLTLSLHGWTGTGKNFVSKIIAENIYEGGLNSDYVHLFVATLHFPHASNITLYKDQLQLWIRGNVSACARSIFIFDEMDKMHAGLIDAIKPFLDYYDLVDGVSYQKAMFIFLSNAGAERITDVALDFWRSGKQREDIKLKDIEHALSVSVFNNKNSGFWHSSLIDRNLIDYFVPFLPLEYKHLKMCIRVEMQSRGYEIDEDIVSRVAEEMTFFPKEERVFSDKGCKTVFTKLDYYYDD
Luciferin 4-monooxygenase (Photinus pyralis), sequence (P08659 whole entry, looked up): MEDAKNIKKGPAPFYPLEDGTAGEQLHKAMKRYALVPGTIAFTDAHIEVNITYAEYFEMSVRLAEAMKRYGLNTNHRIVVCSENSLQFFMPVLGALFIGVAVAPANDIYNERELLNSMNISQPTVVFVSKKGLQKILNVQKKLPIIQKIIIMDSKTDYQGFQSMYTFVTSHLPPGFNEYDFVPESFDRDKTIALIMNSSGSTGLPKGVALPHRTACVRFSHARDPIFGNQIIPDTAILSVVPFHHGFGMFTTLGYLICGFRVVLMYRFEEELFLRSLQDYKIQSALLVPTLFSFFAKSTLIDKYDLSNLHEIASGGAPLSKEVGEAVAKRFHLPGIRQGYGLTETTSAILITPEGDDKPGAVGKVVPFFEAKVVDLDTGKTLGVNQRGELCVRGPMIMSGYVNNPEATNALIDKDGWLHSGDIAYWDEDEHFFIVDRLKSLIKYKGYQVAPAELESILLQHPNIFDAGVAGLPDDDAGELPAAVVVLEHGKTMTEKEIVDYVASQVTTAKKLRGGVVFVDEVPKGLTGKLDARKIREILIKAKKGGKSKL
Focal adhesion kinase 1 (Homo sapiens), sequence (Q05397 whole entry, looked up): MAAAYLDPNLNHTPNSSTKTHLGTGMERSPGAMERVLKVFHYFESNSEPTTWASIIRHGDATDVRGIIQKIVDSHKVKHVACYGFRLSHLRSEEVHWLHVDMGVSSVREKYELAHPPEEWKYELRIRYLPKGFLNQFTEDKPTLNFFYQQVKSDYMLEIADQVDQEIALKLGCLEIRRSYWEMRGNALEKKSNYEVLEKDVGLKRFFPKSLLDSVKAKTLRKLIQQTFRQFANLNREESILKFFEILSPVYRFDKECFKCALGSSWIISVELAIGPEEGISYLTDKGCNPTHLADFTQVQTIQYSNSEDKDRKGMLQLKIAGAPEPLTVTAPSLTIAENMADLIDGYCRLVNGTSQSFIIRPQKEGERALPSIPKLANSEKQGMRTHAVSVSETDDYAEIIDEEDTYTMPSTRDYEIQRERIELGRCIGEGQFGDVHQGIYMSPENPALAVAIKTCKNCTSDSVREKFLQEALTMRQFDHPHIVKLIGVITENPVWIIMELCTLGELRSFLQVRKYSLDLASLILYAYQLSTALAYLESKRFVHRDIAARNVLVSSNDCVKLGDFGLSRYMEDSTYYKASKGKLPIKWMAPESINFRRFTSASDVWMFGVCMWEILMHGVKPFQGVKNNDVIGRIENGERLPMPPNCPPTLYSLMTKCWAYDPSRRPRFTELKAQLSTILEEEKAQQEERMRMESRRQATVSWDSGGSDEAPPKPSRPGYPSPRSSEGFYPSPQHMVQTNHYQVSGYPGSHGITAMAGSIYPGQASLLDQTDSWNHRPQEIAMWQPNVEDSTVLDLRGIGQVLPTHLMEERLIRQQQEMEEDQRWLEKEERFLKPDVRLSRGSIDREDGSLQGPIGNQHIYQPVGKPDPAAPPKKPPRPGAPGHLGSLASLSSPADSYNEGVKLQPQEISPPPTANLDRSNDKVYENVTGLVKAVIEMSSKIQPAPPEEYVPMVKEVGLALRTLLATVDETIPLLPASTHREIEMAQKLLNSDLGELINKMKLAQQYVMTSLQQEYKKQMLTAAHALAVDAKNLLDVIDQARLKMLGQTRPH
Follistatin (Homo sapiens), sequence (P19883 whole entry, looked up): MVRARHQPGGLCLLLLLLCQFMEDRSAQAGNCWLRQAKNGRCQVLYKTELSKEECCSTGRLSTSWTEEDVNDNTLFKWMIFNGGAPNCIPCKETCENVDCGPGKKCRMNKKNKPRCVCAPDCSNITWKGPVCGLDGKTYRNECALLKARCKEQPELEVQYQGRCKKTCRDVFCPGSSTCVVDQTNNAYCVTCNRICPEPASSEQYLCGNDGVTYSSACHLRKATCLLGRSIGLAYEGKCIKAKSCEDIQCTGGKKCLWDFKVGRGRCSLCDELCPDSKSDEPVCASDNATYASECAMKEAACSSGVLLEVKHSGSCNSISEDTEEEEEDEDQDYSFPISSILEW
Streptavidin (Streptomyces avidinii), sequence (P22629 whole entry, looked up): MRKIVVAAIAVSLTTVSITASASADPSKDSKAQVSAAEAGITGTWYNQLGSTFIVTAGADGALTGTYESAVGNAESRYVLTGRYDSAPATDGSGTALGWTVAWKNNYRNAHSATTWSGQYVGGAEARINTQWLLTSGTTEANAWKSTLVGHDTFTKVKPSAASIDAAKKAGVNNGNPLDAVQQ
Fibroblast growth factor 2 (Homo sapiens), sequence (P09038 whole entry, looked up): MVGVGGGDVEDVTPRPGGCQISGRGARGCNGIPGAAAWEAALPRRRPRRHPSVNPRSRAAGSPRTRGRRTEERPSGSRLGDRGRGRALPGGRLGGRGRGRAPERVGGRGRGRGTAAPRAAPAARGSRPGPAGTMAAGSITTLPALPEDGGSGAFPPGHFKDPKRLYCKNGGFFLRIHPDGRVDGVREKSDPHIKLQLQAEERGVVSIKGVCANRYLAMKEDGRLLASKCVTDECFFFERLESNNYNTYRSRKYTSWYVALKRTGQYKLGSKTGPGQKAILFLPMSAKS

SMILES	composite z-score [1]	composite z-score [2]	composite z-score [3]	composite z-score [4]	composite z-score [5]	composite z-score [6]	z-score [7]	composite z-score (Lefty1)	composite z-score [8]	z-score [9]	composite z-score [10]	z-score [11]	z-score [12]	z-score [13]	z-score [14]	composite z-score [15]	composite z-score [16]	composite z-score (Torsin-1A (Homo sapiens) [17])	composite z-score (Torsin-1A (Homo sapiens) [18])	composite z-score [19]
COc1ccc(NC(=O)O[C@H]2[C@@H]3OC(=O)[C@H](Cc4cccc(Br)c4)C/C=C/C[C@@H](Cc4cccc(Br)c4)C(=O)O[C@H]3[C@@H](OC)O[C@@H]2CO)cc1	0.66	0.632	1.73	0.145	0.358	0.293	1.69	1.16	0.464	-1.29 (inactive)	0.232	-0.878 (inactive)	0.388 (inactive)	0.753 (inactive)	-0.686 (inactive)	0.328	0.318	0.344	1.34	0.597
COC(=O)C1N=C(c2ccc(OCCCO)cc2)N(c2ccccc2)O1 (stereo not given)	1.91	1.15	-0.0976	0.992	1.33	1.76	1.8	0.156	1.29	-7.36 (inactive)	0.924	0.255 (inactive)	-0.787 (inactive)	0.353 (inactive)	0.0512 (inactive)	0.562	0.308	0.654	0.328	0.664
